In ChEMBL document CHEMBL4513216, “Probing the Open Global Health Chemical Diversity Library for Multistage-Active Starting Points for Next-Generation Antimalarials” (ACS Infect Dis, 2020):
Hit rate of the full screen: of about 69,000 compounds, about 8,600 (12%) showed an effect of 50% or more. Shown is part of a subset that was picked to be rich in strong results.

Test system: Plasmodium berghei
Assay: Screen against P. berghei liver stage (PbLuc), transformed with Luciferase, at 10uM
Format: functional, HepG2
Settings: tested at 10 uM

SMILES	INHIBITION [%]
O=C(c1ccccn1)N1C[C@H]2CC[C@@H](C1)N(C(=O)CCc1cccs1)C2	21.8
Cc1csc(C2CCCCN2C(=O)c2cc(C)n(C)n2)n1 (stereo not given)	17.5
COCc1nc2ncc3c(=O)n(-c4cccc(OC)c4)ccc3n2n1	16.1
N#Cc1cccc(CNCCC(=O)N2CCc3sccc3C2)c1	68.3
O=C(NC(CC(F)(F)F)c1ccc(Cl)cc1)c1nc(=O)[nH][nH]1 (stereo not given)	-7.17
O=c1cc(N2CCNCC2)cnn1Cc1noc(C2CCCC2)n1	78.6
CCc1cc(CN(C)Cc2nc(-c3ccc(OC)cc3F)oc2C)on1	39.9
COCC1CN(C(=O)COc2ccc(C)cc2)Cc2cn(C)nc21 (stereo not given)	5.96
Cc1cccc(CS(=O)(=O)CC(=O)NCCCOC(C)C)c1	45
CC(C)c1cc(CN(C)C(=O)C(C)N2CCc3ccccc3C2)no1 (stereo not given)	63.1
O=C(O)c1ccc(N2CCC(Cc3ccccc3)CC2)nn1	-23.2
CCOCC(O)CN1CCN(C(=O)Cc2ccc3c(c2)CCO3)CC1 (stereo not given)	9.25
NCCO[C@H]1C[C@@H](O)C12CCN(Cc1c(F)cccc1F)CC2	52.2
CN(C)c1cc(C2CCCN(C(=O)c3noc4c3CCCC4)C2)ccn1 (stereo not given)	65.7
CCS(=O)(=O)N1CC[C@@H]2[C@H](CC1)N(Cc1cccnc1)CCS2(=O)=O	5.56
C1CCN(c2nc(N3CCOCC3)nc3[nH]nnc23)CC1	36.7
Cc1ccc(CNC(=O)c2cc(C)n(C)n2)o1	35.75
CC1(C)CC(N(Cc2cccnc2)Cc2cccnc2)CC(C)(C)N1	64.9
Cc1cc(CN2CCN(C(=O)NC(C)c3ccncc3)CC2)on1 (stereo not given)	14.9
CNC(=O)C(C)(C)N1CCC[C@H]1C(=O)NCC(C)C	27.2
c1cc(CN2C[C@@H]3OCCN(CC4CC4)[C@@H]3C2)n[nH]1	59.3
Cc1nccn1C1CCCN(C(=O)c2cccc(OCC(N)=O)c2)C1 (stereo not given)	-0.219
CC(C)(C)NC(=O)N1CCN(Cc2cccnc2)CC1	-2.93
COc1ccc2ncn(Cc3ncc[nH]3)c(=O)c2c1	-64.3
Fc1cnc(N2CCO[C@H]3[C@H](OCC4CCOCC4)CC[C@@H]32)nc1	38.5
CN(C)C(=O)C1CN(Cc2cccs2)CCN(S(C)(=O)=O)C1 (stereo not given)	32.8
Cc1cc(CN2CCOC(CNc3cccnn3)C2)no1 (stereo not given)	7.12
Cc1cccc(CN2C[C@H]3CC[C@@H](C2)N(Cc2c(C)noc2C)C3=O)n1	-84
CC(NCCNS(=O)(=O)c1cccc(Cl)c1)C1CCOCC1 (stereo not given)	67.1
COCCN1CCc2cc(C(=O)O)c(NCC3CC3)nc2CC1	-17.2
